“And” between values parts separate entries of the source, which are not always exact repeats. Identical values can stand only once. Records with an inconclusive call do not appear. A number with no mark means an inactive call. The source made the active and inactive calls. The call rests on the fitted dose curve; in most records, active means well fitted curve in the direction sought with a large enough effect; inconclusive means small, poorly fitted or top-dose-only effect, or another doubt; inactive means no such curve, though single readings can be large; an effect the other way counts as inactive or inconclusive.
Test: P-glycoprotein substrates identified in KB-8-5-11 adenocarcinoma cell line, qHTS therapeutic library screen (AID 1346987); further: nearly all actives have a fitted effect of over 65% in size; further: potency means the concentration at half of the fitted maximal effect; on activity change, negative = cytotoxicity: on the % scale 0 is the no-effect control and ±100 the full control effect
Conditions: KB-8-5-11 (P-gp overexpressing) viability, CellTiter-Glo, 72 h; series mostly up to 44.5 µM; activity change, negative = cytotoxicity: at the top concentration
Procedure, shortened: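 P-gp-mediated resistance screen: KB-8-5-11 cells treated 72 h with compounds in dose-response. CellTiter-Glo viability.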

Row | SMILES | activity change, negative = cytotoxicity [%] | Potency
1 | CC(C)=CCC/C(C)=C/CC/C(C)=C/CCC(=O)OC/C=C(\C)CCC=C(C)C | -3.73 | 
2 | OC1(c2ccc(Cl)c(C(F)(F)F)c2)CCN(CCCC(c2ccc(F)cc2)c2ccc(F)cc2)CC1 |  | 23.1 µM (active) and 20.6 µM (active)
3 | Cc1cc(C(C)(C)C)c(O)c(C(C)(C)C)c1 | -9.57 | 
4 | CO[C@@]1(NC(=O)CSC[C@@H](N)C(=O)O)C(=O)N2C(C(=O)O)=C(CSc3nnnn3C)CS[C@@H]21 | -9.74 | 
5 | CSc1ccc(/C=C2/C(C)=C(CC(=O)O)c3cc(F)ccc32)cc1 | -3.92 | 

Test: NS1 protein of Zika virus - qHTS assay to identify small molecule inhibitors in human HEK 293 cells (AID 1347053);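 further: plate controls were infected untreated cells for no effect and uninfected cells for full effect; nearly all actives have a fitted effect of over 55% in size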
Conditions: HEK293 ZIKV MR766 infection, NS1 TR-FRET, 24 h; series mostly up to 46.1 µM; activity change, negative = inhibition: at the top concentration
Procedure, shortened: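 HEK 293; 20 h pre-culture, 37 C/5% CO2; cpd 1 h pre-infection; ZIKV MR766, MOI = 0.5, 24 h, 37 C; TR-FRET NS1 readout (two anti-NS1 Abs); norm. to no-virus vs infected.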

Row | SMILES | activity change, negative = inhibition [%]
6 | CCC(C(=O)OCCN1CCOC(c2ccccc2)C1C)c1ccccc1 (stereo not given) | -1.52
7 | COC(=O)/C=C\C(=O)OC | -2.67
8 | Cc1ccccc1N1CCN(CCc2nnc3n2CCCC3)CC1 | -3.78
9 | C=CCNc1nc(NCC=C)nc(N2CCN(C(c3ccc(F)cc3)c3ccc(F)cc3)CC2)n1 | 13
10 | OCc1cccnc1 | -5.08
11 | O=C(O)[C@@H](O)[C@H](O)[C@H](O)[C@@H](O)C(=O)O | -2.76
12 | CC(C)=CCC/C(C)=C/CC/C(C)=C/CCC(=O)OC/C=C(\C)CCC=C(C)C | 2.38
13 | Cc1cc(C(C)(C)C)c(O)c(C(C)(C)C)c1 | -16
14 | CCc1cc2cc(OC)c(OC)cc2c(Cc2ccccc2)n1 | -0.623
15 | Cc1nc2n(c(=O)c1CCN1CCC(C(=O)c3ccc(F)cc3)CC1)CCS2 | 1.56
16 | COc1cc2c(cc1OC)CN(C(=O)[C@H](C)N[C@@H](CCc1ccccc1)C(=O)O)[C@H](C(=O)O)C2 | -23.2
17 | CCOc1c(N2CCOCC2)cnn(C)c1=O | 1.19
18 | Cc1ccc(C(=O)Oc2ccc(C(O)CNC(C)(C)C)cc2OC(=O)c2ccc(C)cc2)cc1 (stereo not given) | 6.24
19 | Nc1ccc([N+](=O)[O-])c(C(F)(F)F)c1 | -1.47
20 | CCCCCCCC(=O)[O-].CCCCCCCC(=O)[O-].[Zn+2] | 8.37
21 | COc1ccc([C@@H]2Sc3ccccc3NC(=O)[C@@H]2O)cc1 | 41.4
22 | O=C(O)c1cn(C2CC2)c2cc(Cl)c(F)cc2c1=O | -27.1
23 | CCOC(=O)C(O)c1ccccc1 (stereo not given) | 0.772

Row | SMILES | activity change, negative = inhibition [%]
24 | CO[C@@]1(NC(=O)CSC[C@@H](N)C(=O)O)C(=O)N2C(C(=O)O)=C(CSc3nnnn3C)CS[C@@H]21 | -8.97
25 | CSc1ccc(/C=C2/C(C)=C(CC(=O)O)c3cc(F)ccc32)cc1 | 0.272
26 | CCOc1ccccc1OCC1CNCCO1 (stereo not given) | 4.11
27 | Nc1nc(=O)n([C@@H]2O[C@H](CO)[C@@H](O)[C@@H]2F)cc1I | 5.3
28 | O=c1[nH]sc2cc(Cl)ccc12 | -9.43
29 | NC(=O)COCCN1CCN(C(c2ccccc2)c2ccc(Cl)cc2)CC1 (stereo not given) | -13.3
30 | COc1ccc2cc(C=O)ccc2c1 | 3.04
31 | N#CSCC(=O)O | 3.56
32 | CC1(C)OC(=O)Nc2ccc(Br)cc21 | -1.17
33 | O=C(c1cc(O)c(O)c(O)c1)c1ccc(O)c(O)c1O | 0.657
34 | NS(=O)(=O)c1ccc(N2CCCCS2(=O)=O)cc1 | -2.19
35 | Cn1c(=O)c2c(ncn2CC(=O)O)n(C)c1=O | -5.1
36 | C/C(=N/NC(=O)c1ccncc1)C(=O)O | 11.1
37 | CCOC(=O)c1ccc(NC(=O)CN2CCCCC2)cc1 | 0.984
38 | Oc1cccc2[nH]ccc12 | -15
39 | NC(=O)NC1N=C([O][Al])NC1=O (stereo not given) | 4.23
40 | O=C1CC[C@H](C(=O)N2CCCCC2)N1 | 9.78
